Results on 27 compounds are retold here after PubChem BioAssay.

The target of the assay is Streptavidin (Streptomyces avidinii) (UniProt P22629). Briefly: compounds binding control protein streptavidin – biophysical, small-molecule microarray, 635/667 nm fluorescence, artefact control for SMM compound annotation, primary screen (AID 1147).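 Note: signal reflects streptavidin binding to arrayed compounds as a control protein.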 The conditions noted are these: higher = more signal.
Chain of Streptavidin (Streptomyces avidinii) (P22629 whole entry, looked up): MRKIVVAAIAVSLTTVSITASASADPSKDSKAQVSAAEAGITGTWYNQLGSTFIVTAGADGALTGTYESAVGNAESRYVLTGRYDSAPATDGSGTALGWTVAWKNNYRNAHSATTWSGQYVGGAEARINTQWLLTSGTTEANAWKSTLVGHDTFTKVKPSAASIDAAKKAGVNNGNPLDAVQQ
`CN(C)C(=O)[C@@]1(Cc2ccccc2)COC(c2ccc(OCCCO)cc2)=N1` came in with a composite z-score of 0.142.
Under `CO[C@H]1O[C@H](CO)[C@@H](OC(=O)CCc2ccccc2)[C@H](OC(=O)c2cc3ccccc3[nH]2)[C@H]1OC(=O)c1cc2ccccc2[nH]1` stands -0.0944; under `CN1C(=O)C2C=CC(C(O)c3cc(C(F)(F)F)cc(C(F)(F)F)c3)N(Nc3ccccc3)C2C1=O` (configuration not stated), 0.0416; under `COCCOC(=O)N1C(=O)[C@@]2(c3cc(C#CCCO)ccc31)[C@H](C(N)=O)[C@H]1C(=O)O[C@H](c3ccccc3)[C@H](c3ccccc3)N1[C@@H]2c1ccc(OCCO)cc1`, 0.438.
Under `COCCOC(=O)N1C(=O)[C@@]2(c3cc(C#Cc4ccc(OC)cc4)ccc31)[C@H](C(=O)NC[C@H](O)c1ccccc1)[C@H]1C(=O)O[C@H](c3ccccc3)[C@H](c3ccccc3)N1[C@@H]2c1ccc(OCCO)cc1` stands 0.277.
Under `COCCOC(=O)N1C(=O)[C@@]2(c3cc(C#CCNC(N)=O)ccc31)[C@H](c1ccc(OCCO)cc1)N1[C@H](c3ccccc3)[C@H](c3ccccc3)OC(=O)[C@H]1[C@@H]2C(N)=O` stands 0.947.
For `CC(=O)NCCCC[C@@H]1NC(=O)[C@H]2C[C@@H](C(=O)NCCCCCNC(=O)CS)[C@@H](c3cccc(OCCO)c3)N2C1=O`, the composite z-score is -0.155.
`O=C1O[C@H](c2ccccc2)[C@H](c2ccccc2)N2[C@H]1[C@@H](C(=O)N1CCCCCCC1)[C@]1(C(=O)Nc3ccc(C#CC4(O)CCCCCC4)cc31)[C@H]2c1ccccc1OCCO`: the composite z-score was determined as 4.02.
Under `COCCCNC(=O)[C@@]1(c2ccc([N+](=O)[O-])cc2)CC(=O)N(CC23CC4CC(CC(C4)C2)C3)[C@@H]1c1ccc(CO)cc1I` stands -0.414.
Under `COc1ccc(C#Cc2ccc3c(c2)[C@]2(C(=O)N3)[C@H](C(=O)N3CCCCCCC3)[C@H]3C(=O)O[C@H](c4ccccc4)[C@H](c4ccccc4)N3[C@@H]2c2ccc(O)cc2)cc1` stands 0.627.
Under `C=C(/C(=C/C[C@H](OC(=O)c1ccncc1)c1cccc(OCCO)c1)c1cnc2ccccc2c1)C(C)C` stands 0.929; under `CCCCCCCCCCC(O)C1C=CC2C(=O)N(C)C(=O)C2N1Nc1cc(OC)c(OC)c(OC)c1` (configuration not stated), 0.133.
In turn, `Nc1cc(Br)ccc1C(=O)O` yielded a composite z-score of 0.689.
The compound `CN(C)C(=O)[C@]1(CCS(=O)(=O)c2ccccc2)N=C(c2ccc(OCCCO)cc2)O[C@@H]1c1ccccc1` yielded a composite z-score of 1.22.
Compound `O=C1N(CCS(=O)(=O)c2ccccc2)Cc2ccccc2[C@@H]2OC(c3ccc(OCCCO)cc3)=N[C@]12CCS(=O)(=O)c1ccccc1` displayed a composite z-score of 0.844.
The compound `COc1ccc([Si](C)(C)[C@H]2[C@H](CC(=O)N3Cc4ccccc4C[C@H]3CO)O[C@@]3(C(=O)N(Cc4ccc(N5C(=O)c6cccc7cccc5c67)cc4)c4ccccc43)[C@@H]2C)cc1` returned a composite z-score of 0.294.
Consider `COCC1=C2[C@@H](CCc3ccccc3)OB(O)C[C@@H]2[C@@H]2C(=O)N(C)C(=O)[C@@H]2C1`, for which the composite z-score was found to be 0.0675.
Under `CC(C)OC(=O)CC(=O)CC(O)c1ccc([N+](=O)[O-])cc1` (configuration not stated) stands -0.402.
Under `CC(C)C(=C=CC[C@@H](O)c1cccc(OCCO)c1)C[C@@H](O)c1ccccn1` stands -0.637; under `C=CCC(OC(C)=O)[C@@H]1[C@@H](N(Cc2cccc3ccccc23)C(=O)c2cccc3ccccc23)c2cc(OCCCO)ccc2N1C(=O)c1ccc2ccccc2c1` (some centres not stated), -0.0629; under `CC(=O)N1CC(C(O)C2C=CC3C(=O)NC(=O)C3N2Nc2ccc(Cl)cc2Cl)c2ccccc21` (configuration not stated), 0.543.
With `COC(=O)[C@@]1(Cc2ccc(F)cc2)[C@H]2c3cc(C(=O)N(C)C)n(Cc4c(CO)[nH]cc(C)c4=O)c3C[C@H]2CN1C(=O)c1ccccc1`, the composite z-score was -0.0278.
Under `CC(C)[C@H]1NC(=O)[C@@]23C(=O)N[C@@H](Cc4ccccc4)C2[C@H](C)[C@@]2(C)O[C@H]2C3/C=C/CCC/C=C/CNC(=O)[C@H](Cc2ccccc2)NC1=O` (some centres not stated) stands -0.77; under `CCOC(=O)C[C@H]1[C@H](OC(=O)c2ccccc2-c2ccccc2)[C@@H](NC(=O)c2ccccc2)c2cc(OCCCO)ccc2N1C(=O)c1ccccc1`, 0.19; under `COC(=O)[C@@]1(Cc2ccccc2CN=[N+]=[N-])N=C(c2ccc(OCCCO)cc2)O[C@H]1c1ccccc1`, -0.533.
Under `C=C(COC)C(=O)CC[C@@H](OC(=O)c1cccnc1)c1ccccc1OCCO` stands -0.126.
Regarding `CC1CC/C=C\[C@H]2OC34C=CCN(CCN5CCOCC5)C(=O)[C@H]3N(C(C)CO)C(=O)[C@@H]4C2C(=O)O1` (some centres not stated), the composite z-score was -1.16.
